Results filed as inconclusive are left out. Activity calls are given as the source filed them. Unless noted, calls come from the whole dose curve; as a rule, active = well fitted curve in the direction sought with a large enough effect; inconclusive = small, poorly fitted or top-dose-only effect, or another doubt; inactive = no such curve, though single readings can be large; an effect the other way counts as inactive or inconclusive.
Assays:
[1] = Cell Viability - LYMP2-001 (AID 921);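 note: series mostly up to about 92 µM; cells exposed to compound for 24 h at 37 °C; nearly all actives have a fitted effect of over 70% in size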
Outline: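 Steps: seed 2500 lymphoblastoid cells/well; 5 hr, 37 C; add compound; 24 hr, 37 C; CellTiter-Glo reagent, 30 min room temperature; read luminescence. Concentration-response modeled by Hill equation for AC50.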

[2] = MultiTox-Fluor Cytotoxicity Assay - LYMP1-001 - Dead Cells (AID 946);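 note: cells exposed to compound for 16 h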
Outline: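 In this qHTS, 15 uM tetraoctylammonium bromide defined 100% and DMSO defined basal activity. Lymphoblastoid cells (LYMP1-001, 2500 per well) received compound for 16 hr at 37 C before a fluorogenic dead-cell substrate readout at 485/520 nm.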

[3] = MultiTox-Fluor Cytotoxicity Assay - LYMP1-001 - Live Cells (AID 947)
[4] = Cell Viability - LYMP1-002 - Assay at 16 hr (AID 948)
Outline: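 Seed 2500 LYMP1-002 cells per well in complete medium and hold 5 hr at 37 C. Add compound across a concentration series and incubate 16 hr at 37 C. Add CellTiter-Glo, wait 30 min at room temperature, read luminescence.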

[5] = MultiTox-Fluor Cytotoxicity Assay - LYMP1-002 - Live Cells (AID 955);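 note: cells exposed to compound for 16 hours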
Outline: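 LYMP1-002 lymphoblastoid cells; 2500 cells/well; 16 hr compound exposure, 37 C; MultiTox-Fluor reagent 60 min RT; live-cell fluorescence Ex/Em=405/510; qHTS concentration-response, Hill-equation AC50; tetraoctylammonium bromide positive control.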

[6] = MultiTox-Fluor Cytotoxicity Assay - LYMP1-002 - Dead Cells (AID 960);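 note: cells exposed to compound for 16 h at 37 °C; nearly all actives have a fitted effect of over 60% in size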
Outline: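 Readout: fluorescence at 485/520 from cell-impermeant bis-AAF-R110 cleaved by proteases leaking from damaged cells. LYMP1-002 lymphoblastoid line, 16 hr compound treatment at 37 C, concentration-response in qHTS format; Hill-equation AC50 values.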

[7] = Confirmation and Secondary Assay for Modulators of Hemoglobin Beta Chain Splicing at IVS2 705 locus (AID 930);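 note: HeLa cells stably expressing the EGFP-705 splicing reporter; series mostly up to about 46 µM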
Outline: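 Restored EGFP fluorescence after 2-day compound exposure reports splicing correction in IVS2-705 EGFP reporter HeLa cells; positive control was 500 nM splice-blocking PNA oligo. Signal measured as well total peak GFP intensity (488 nm excitation).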

[8] = Confirmation and Secondary Assay for Modulators of Hemoglobin Beta Chain Splicing at IVS2 654 locus (AID 910);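 note: HeLa cells stably carrying EGFP split by mutant beta-globin IVS2-654 intron; per-well total GFP intensity by laser scanning cytometry after 2-day treatment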
Outline: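 Readout: per-well total peak green fluorescence (488 nm ex, 500–520 nm em) from objects 5–250 µm, reflecting correct splicing of an EGFP-654 reporter. Compounds were applied for 2 days at 37 °C to overnight-plated HeLa EGFP-654 cells; controls were DMSO and 500 nM IVS2-654 PNA.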

[9] = target: Pyruvate kinase (Leishmania mexicana) (UniProt Q27686); assay: qHTS Validation Assay for Inhibitors of Leishmania Mexicana Pyruvate Kinase (AID 945)
Pyruvate kinase (Leishmania mexicana), sequence (Q27686 2-499 E452W): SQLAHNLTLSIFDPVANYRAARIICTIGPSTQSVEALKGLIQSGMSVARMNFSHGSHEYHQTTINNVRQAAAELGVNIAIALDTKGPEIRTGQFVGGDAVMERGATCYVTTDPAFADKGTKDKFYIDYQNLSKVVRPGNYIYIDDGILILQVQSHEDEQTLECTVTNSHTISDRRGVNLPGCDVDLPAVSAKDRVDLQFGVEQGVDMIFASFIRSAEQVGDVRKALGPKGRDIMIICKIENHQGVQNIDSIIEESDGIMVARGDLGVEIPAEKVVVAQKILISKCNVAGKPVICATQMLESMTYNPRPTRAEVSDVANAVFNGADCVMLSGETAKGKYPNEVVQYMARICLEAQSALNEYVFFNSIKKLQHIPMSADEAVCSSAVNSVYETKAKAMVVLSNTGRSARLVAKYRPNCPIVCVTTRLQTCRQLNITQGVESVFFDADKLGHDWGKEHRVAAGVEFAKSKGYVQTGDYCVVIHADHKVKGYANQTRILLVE
Outline: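 Purified LmPYK (E451W mutant, 0.2 nM) was incubated 1 h at room temperature with 0.5 mM PEP and 0.1 mM ADP in 50 mM imidazole pH 7.2, 50 mM KCl, 7 mM MgCl2; ATP formed was read by PKLight luminescence, normalized to DMSO wells.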

[10] = target: Pyruvate kinase PKM (Homo sapiens) (UniProt P14618); assay: qHTS Assay for Activators of Human Muscle Pyruvate Kinase (AID 954; active = well fitted curve in the direction sought with a large enough effect, not every such curve was filed as active)
Pyruvate kinase PKM (Homo sapiens), sequence (P14618 whole entry, looked up): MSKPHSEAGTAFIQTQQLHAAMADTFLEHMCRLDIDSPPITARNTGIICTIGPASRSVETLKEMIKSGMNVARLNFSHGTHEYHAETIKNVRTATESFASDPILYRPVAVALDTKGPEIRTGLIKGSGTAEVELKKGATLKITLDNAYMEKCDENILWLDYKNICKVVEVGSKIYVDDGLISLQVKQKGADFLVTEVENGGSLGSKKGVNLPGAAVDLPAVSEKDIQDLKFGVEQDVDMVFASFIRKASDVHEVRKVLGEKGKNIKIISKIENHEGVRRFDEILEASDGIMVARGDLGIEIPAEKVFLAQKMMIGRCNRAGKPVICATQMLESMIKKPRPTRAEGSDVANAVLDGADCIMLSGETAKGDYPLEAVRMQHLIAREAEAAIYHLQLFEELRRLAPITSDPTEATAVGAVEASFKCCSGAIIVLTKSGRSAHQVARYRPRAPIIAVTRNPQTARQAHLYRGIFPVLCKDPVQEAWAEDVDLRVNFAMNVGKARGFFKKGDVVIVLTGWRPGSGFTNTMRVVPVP
Outline: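 Screening used highly purified human pyruvate kinase M2 under submaximal activity, with PEP at its Km and ADP below Km. After an hour at room temperature, ATP was read by luciferase luminescence.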

Measured: outcome

CC(=O)O[C@@H]1CC(C)=C2[C@H]1[C@H](C)CC[C@H]2/C=C(\C)C(=O)O
inactive: [1] | [2] | [3] | [4] | [5] | [6]

CC(C)C(N)C(=O)OCCOCn1cnc2c(=O)[nH]c(N)nc21 (stereo not drawn)
inactive: [7]

Nc1ccccc1N
inactive: [2] | [4] | [5] | [6]

CC(C)[N+]1(C)C2CCC1CC(OC(=O)C(CO)c1ccccc1)C2 (stereo not drawn)
inactive: [8] | [7]

CC(=O)O[C@H]1C(=O)[C@@]2(C)[C@H]([C@H](OC(=O)c3ccccc3)[C@]3(O)C[C@H](OC(=O)[C@H](O)[C@@H](NC(=O)c4ccccc4)c4ccccc4)C(C)=C1C3(C)C)[C@]1(OC(C)=O)CO[C@@H]1C[C@@H]2O
inactive: [9] | [10]

Cc1ccc(N)cc1O
inactive: [1] | [2] | [3] | [4] | [5] | [6]

CC(=O)c1cc2c(cc1O)OC(C)(C)C=C2
inactive: [8] | [7]
